Shown are actives, neighbours in structure and some others; about 6.4% of the full set was active somewhere.
KinaseGlo FLuc = blocks Kinase-Glo luciferase, a counter-screen artifact; Q27757; Kinase-Glo luciferase, ATP luminescence, 8 min; Potency, µM (highest dose often 38.3 µM), most hits filed as inhibitors; 200,000 tested, 0.28% active; further: nearly all actives have a fitted effect of over 60% in size
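Compound is pinned into ATP-containing buffer (10 uM ATP, imidazole pH 7.2, 7 mM MgCl2). Kinase-Glo luciferase reagent is then added. Light output is recorded following an 8-min room-temperature incubation.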
Gal4-VP16 FLuc = counter-screen for ROR gamma inhibitors: Gal4-VP16 reporter | Drosophila S2 Gal4-VP16 UAS-luciferase, luminescence, 20 h | 310,000 tested, 3.5% active | AID 2546 | Potency, µM (titrated, usually from 53.6 µM), usual class: inhibitors;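 further: Gal4-VP16 expression switched on by copper sulfate through the metallothionein promoter; nearly all actives have a fitted effect of over 50% in size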
RORgamma inh = inhibitors of mouse ROR gamma transcriptional activity; Drosophila S2 Gal4-RORgamma UAS-luciferase reporter, 20 h; P51450; AID 2551; 310,000 tested, 5.4% active; Potency, µM (doses to about 53.6 µM), usual class: inhibitors; further: nearly all actives have a fitted effect of over 60% in size
Target sequence (P51450 whole entry, looked up, the tested form may be a part): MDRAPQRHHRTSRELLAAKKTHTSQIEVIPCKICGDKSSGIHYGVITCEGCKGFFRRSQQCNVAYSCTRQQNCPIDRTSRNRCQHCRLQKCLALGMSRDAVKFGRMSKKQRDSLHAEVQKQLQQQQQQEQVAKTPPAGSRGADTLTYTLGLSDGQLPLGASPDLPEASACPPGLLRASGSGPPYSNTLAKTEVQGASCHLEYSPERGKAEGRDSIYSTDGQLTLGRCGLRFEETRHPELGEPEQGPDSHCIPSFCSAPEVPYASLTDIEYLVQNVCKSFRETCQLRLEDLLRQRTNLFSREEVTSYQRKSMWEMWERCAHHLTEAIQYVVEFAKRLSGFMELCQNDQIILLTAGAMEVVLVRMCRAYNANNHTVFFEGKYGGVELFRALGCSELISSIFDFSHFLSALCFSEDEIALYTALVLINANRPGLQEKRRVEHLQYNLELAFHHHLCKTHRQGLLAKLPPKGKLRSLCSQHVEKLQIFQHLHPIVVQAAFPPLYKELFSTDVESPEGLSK
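ROR gamma transcriptional activity was tracked as Gal4-UAS luciferase output in stably transfected Drosophila Schneider cells, with compound added 1 hr before 700 uM copper sulfate induction and a 20 hr ambient-temperature incubation.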
Numbers stand for hits; - = inactive; ? = inconclusive; . = no result shown; ! = not confirmed by another sample; [ ] = remark or other dose. The call rests on the fitted dose curve; in most records, active means well fitted curve in the direction sought with a large enough effect; inconclusive means small, poorly fitted or top-dose-only effect, or another doubt; inactive means no such curve, though single readings can be large; an effect the other way counts as inactive or inconclusive.

SMILES	KinaseGlo FLuc	Gal4-VP16 FLuc	RORgamma inh
Cc1cc(C)n(-c2nc(NCC(C)O)c3c4c(sc3n2)COC(C)(C)C4)n1 (stereo unspecified)	-	10µM	3.16µM
Cc1ccc2cccc(OCc3ccc(Br)cc3)c2n1	.	-	?
CC1(C)Cc2c(sc3ncnc(N)c23)CO1	-	-	-
COc1cccc(C2=Nn3c(nnc3-c3ccccc3O)SC2)c1	-	?	?
Cc1cc(C(=O)NC2CC(C)(C)Cc3c2cnn3-c2ccc(F)cc2)no1 (stereo unspecified)	.	-	?
COc1ccccc1-c1noc(CCC(=O)NC2CCCCC2)n1	.	-	-
Cn1c(=O)c2c(nc(NCCNc3nc4c(c(=O)n(C)c(=O)n4C)n3C)n2C)n(C)c1=O	-[7.66 µM]	.	.
O=C(Nc1cccc(NC(=O)c2ccccc2)n1)c1ccccc1	.	-	-[1.91 µM]
c1ccc(C2CNCCc3ccccc32)cc1 (stereo unspecified)	.	-	-
O=C(Nc1ccc(NC(=S)NC(=O)c2ccccc2F)cc1)c1cccs1	-	-	?
O=C(NC(=S)NCc1cccnc1)c1ccccc1[N+](=O)[O-]	-	-	-
O=C(CCc1ccccc1)c1ccc2c(c1)OCCCO2	-	-	-
Oc1c(CN2CCOCC2)cc(COCc2ccccc2)c2cccnc12	-	0.089µM	0.79µM
O=C(/C=C/c1ccc(O)c(O)c1)c1ccccc1O	.	?	-
COc1cccc(/C(O)=C/c2nc3ccc(C(=O)NCCc4ccc(Cl)cc4)cc3[nH]c2=O)c1	-	14µM	?
Cc1ccc(C(=O)CSC2=NC(N)=C(C#N)C3(CCCCC3)C2C(N)=O)cc1 (stereo unspecified)	-	?	-
CSc1ccc(/C=C(\C#N)C(=O)NC2CCCCC2C)cc1 (stereo unspecified)	-	?	?
Cc1cc(C)cc(Cn2ncc(Cl)c(Cl)c2=O)c1	-	11.2µM	?
CC1=C2[C@H](/C=C(\C)C(=O)O)CC[C@@H](C)[C@H]2CC1	.	-	-
Cc1cccc(N2CCN(C(=O)CCN3C(=S)NC(C)(C)CC3C)CC2)c1C (stereo unspecified)	-	?	4.5µM
COC(=O)c1c(N)sc2c1CCN(c1ncc(C(F)(F)F)cc1Cl)C2	-	?	1.58µM
CCOc1ccc(NC(=S)NC(=O)c2c(Cl)cnn2CC)c([N+](=O)[O-])c1	-	?	7.9µM
CCOC(=O)/C(O)=C(\C#N)c1nc2ccccc2[nH]1	-	-	?
Cc1ccc(S(=O)(=O)N2CCOC2CNC(=O)C(=O)NCCCN2CCOCC2)cc1 (stereo unspecified)	.	-	-
CCN(CC)C(=O)c1[nH]cnc1C(=O)N[C@@H](C)C(=O)OC(C)(C)C	.	-	-
SMILES	KinaseGlo FLuc	Gal4-VP16 FLuc	RORgamma inh
CCc1c2c(nc3ccc(OC(=O)N4CCC(N5CCCCC5)CC4)cc13)-c1cc3c(c(=O)n1C2)COC(=O)C3(O)CC (stereo unspecified)	.	-	-
Cc1ccc(C(=O)Nc2ccc3ncccc3c2)cc1	.	11µM	14µM
COC(=O)c1nnc(C(=O)NCc2ccccc2)c2[nH]c3ccccc3c12	-	-	-
Cc1ccc(NC(=O)CC2SC(=NC3CCCCC3)NC2=O)cc1 (stereo unspecified)	-	-	-
COc1ccc(-c2csc(NC(=S)NC(=O)c3ccco3)n2)cc1	-	-	7.08µM
COC(=O)CCC(C)C1CCC2C3CC[C@H]4CC(O)CC[C@@]4(C)C3CC(O)[C@]12C (stereo partly specified)	-	?	?
CCS(=O)(=O)c1nc(S(=O)(=O)c2ccc(Cl)cc2)c(N2CCOCC2)s1	.	-	-
COc1ccccc1NC(=S)N/N=C/c1cccc(C)c1	-	1.3µM	0.89µM
CC1=NN(C(N)=S)C(=O)C1N=Nc1cccc(C)c1 (stereo unspecified)	.	-	-
CC(=O)N1c2ccccc2NC2=C(C(=O)CC(C)(C)C2)C1c1cccn1C (stereo unspecified)	-	-[10 µM]	-
Cc1ccccc1/C=N/NC(=O)c1sccc1C	13µM	-	-
Fc1ccccc1NC(=S)NCCc1ccc(Cl)cc1	.	?	8.9µM
COc1ccccc1NC(=S)N1CC(C)OC(C)C1 (stereo unspecified)	-	-	-
CC1CC(C)(C)NC(=S)N1CCC(=O)N1c2ccccc2CC1C (stereo unspecified)	-	18µM	4µM
CC1CCN(C(=S)c2ccc(N(C)C)cc2)CC1	-	-	13µM
Cc1ccc(-c2ocnc2C(=O)Nc2ccccc2NC(=O)c2ccccn2)cc1	.	11.2µM	1.58µM
COc1cc(/C=N/NC(=O)c2cc(C)oc2C)ccc1OCc1ccccc1	.	-	?
CC(=O)C1C(=O)CC(C)(O)C(C(C)=O)C1c1ccccc1 (stereo unspecified)	-	-	-
CC(C)c1nc2sc3c(=S)nc[nH]c3c2c2c1CCC2	.	?	3.16µM
CC(=O)c1cccc(OCc2cc(C(=O)NCCC3=CCCCC3)no2)c1	.	-	-
O=C(Nc1ccc(Br)cc1)c1ccc2c(c1)OCO2	.	-	?
CCOC(=O)c1sc(NC(=S)NC(=O)C2CC2)cc1C	.	1µM	1µM
Cc1ccccc1CC(=O)Nc1cccnc1	.	-	-
CC(C)(C)/C(O)=C(/C#N)c1nc2ccccc2[nH]1	-	?	11µM
CN1C(=O)C2(OCC(CO)([N+](=O)[O-])CO2)c2ccccc21 (stereo unspecified)	.	-	-

Screening results (PubChem)
